The values that follow come from PubChem BioAssay (NCATS).

Molecules are shown by their SMILES. Values without a mark were called inactive. Results filed as inconclusive are left out. Activity calls are given as the source filed them. Unless noted, the call rests on the fitted dose curve; in most records, active means well fitted curve in the direction sought with a large enough effect; inconclusive means small, poorly fitted or top-dose-only effect, or another doubt; inactive means no such curve, though single readings can be large; an effect the other way counts as inactive or inconclusive.

Test [1] deals with Lysosomal acid glucosylceramidase (Homo sapiens) (UniProt P04062). Nature of the test: Glucocerebrosidase-p2 (AID 348; in the data active means potency below about 10 µM; further: potency means the concentration at half of the fitted maximal effect). Conditions: purified GBA, blue fluorogenic substrate, 40 min. A digest of the protocol:
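Normal human glucocerebrosidase (0.2 nM) with blue fluorogenic substrate (80 uM final) in citrate/phosphate pH 5.9 with 10mM sodium taurocholate, 0.01% tween-20; 40 min RT, NaOH/glycine stop; fluorescence Ex 365/Em 440; AC50 from a titration from 0.6 nM upwards.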

A short description of test [2]: AP1 Signaling Pathway (AID 357; active means well fitted curve in either direction with a large enough effect, not every such curve was filed as active; further: on the % scale 0 is the no-effect control and ±100 the full control effect). To be noted: ME-180 AP-1-bla reporter, EGF-induced, beta-lactamase ratio, 5 h; at 7.69 µM (top of the series) unless noted. Summed up:
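ME-180 cells with beta-lactamase reporter under AP-1 response element, stimulated with EC50 EGF; compounds tested in titration series, 5 h at 37 °C. CCF4 substrate added 2.5 h at room temperature; 460/530 nm emission ratio gave %activity and AC50.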

The target of test [3] is Cytochrome P450 1A2 (Homo sapiens) (UniProt P05177). Briefly: p450-cyp1a2 (AID 410; calls by dose curve; further: potency means the concentration at half of the fitted maximal effect). To be noted: recombinant CYP1A2, luciferin-ME demethylation, luminescence; series mostly up to 57 µM. A digest of the protocol: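 O-Demethylation of luciferin 6' methyl ether by human CYP1A2 is monitored as luciferase luminescence. Substrate sits at Km (100uM); enzyme is 20nM. Values are scaled to 57 uM furafylline as maximal inhibition.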
Chain of Cytochrome P450 1A2 (Homo sapiens) (P05177 whole entry, looked up): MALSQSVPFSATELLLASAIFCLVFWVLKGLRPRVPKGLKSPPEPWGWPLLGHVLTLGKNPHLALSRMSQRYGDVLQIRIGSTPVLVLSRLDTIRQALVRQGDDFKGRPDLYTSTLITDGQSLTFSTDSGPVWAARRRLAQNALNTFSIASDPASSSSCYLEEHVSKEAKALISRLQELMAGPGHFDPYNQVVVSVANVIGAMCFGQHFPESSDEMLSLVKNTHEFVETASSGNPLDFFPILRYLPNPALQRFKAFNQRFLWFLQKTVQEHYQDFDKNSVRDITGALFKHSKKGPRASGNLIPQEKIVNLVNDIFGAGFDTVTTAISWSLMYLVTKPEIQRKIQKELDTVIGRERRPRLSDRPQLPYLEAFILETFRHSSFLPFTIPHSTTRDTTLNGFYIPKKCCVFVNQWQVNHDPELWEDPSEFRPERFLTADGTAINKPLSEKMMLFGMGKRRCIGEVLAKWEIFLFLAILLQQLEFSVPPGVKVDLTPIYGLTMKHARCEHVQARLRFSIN

A short description of test [4]: NFAT Signaling Pathway (AID 444; active means well fitted curve in either direction with a large enough effect, not every such curve was filed as active;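 further: carbachol stimulus at about its EC50 of 1 µM final; on the % scale 0 is the no-effect control and ±100 the full control effect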). To be noted: Jurkat NFAT-bla M1, carbachol, beta-lactamase ratio, 5 h; at 7.69 µM (top of the series) unless noted. A digest of the protocol: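 Jurkat cells with NFAT-driven β-lactamase reporter and co-expressed M1 receptor, stimulated with carbachol (final 1 uM, ~EC50), compound titration, 5 h at 37 °C. CCF4 loaded 1 h at RT; 460/530 nm ratio gave %activity and AC50.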

Test [5] is described as follows: Stat Signaling Pathway (AID 446; active means well fitted curve in either direction with a large enough effect, not every such curve was filed as active;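 further: ME-180 cervical cancer cells given 40 pM IL-6 alongside compound; SIE-controlled beta-lactamase reporter measured as 460/530 nm FRET emission ratio; on the % scale 0 is the no-effect control and ±100 the full control effect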). To be noted: ME-180 (cervical carcinoma) SIE beta-lactamase reporter, IL-6 stimulated, 5 h; at 7.69 µM (top of the series) unless noted. Summed up: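 Overnight-plated ME-180 cells bearing a STAT Inducible Element beta-lactamase reporter; 5 h co-exposure to compound and 40 pM IL-6; values normalized to 300 pM IL-6 and 125 nM JAK inhibitor controls.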

Test [6] has as its target Glucocorticoid receptor (Homo sapiens) (UniProt P04150). Nature of the test: GR-GFP Redistribution (AID 450;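 active means compounds whose dose series gives a full or clear partial fitted curve of increased nuclear translocation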; further: potency means the concentration at half of the fitted maximal effect). Conditions: U2OS GR-GFP nuclear translocation, laser cytometry, 2 h.
For test [7] the target is unchanged. Briefly: GR-EFC Redistribution (AID 451; calls by dose curve; further: potency means the concentration at half of the fitted maximal effect). To be noted: CHO-K1 GR-EFC translocation, beta-gal luminescence, 2 h. Summed up:
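CHO-K1 cells expressing nuclear EA and GR-ED fragments of b-gal; compounds titrated up to 46 uM final, 2 h at 37 C. GR nuclear translocation read as complemented b-gal luminescence after 1 h RT detection.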

The target in test [8] is Cytochrome P450 3A4 (Homo sapiens) (UniProt P08684). Briefly: qHTS Assay for Activators of Cytochrome P450 3A4 (AID 885). Further: nearly all actives have a fitted effect of over 65% in size. To be noted: recombinant CYP3A4, Luciferin-PPXE luminescence, 60 min; series mostly up to 57.1 µM. Summed up: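 Using 20nM recombinant human CYP3A4 in potassium phosphate (200mM), substrate Luciferin-PPXE at 25uM, luminescent luciferin detection followed a 60-min RT NADPH reaction; data scaled to 57 uM ketoconazole.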
Chain of Cytochrome P450 3A4 (Homo sapiens) (P08684 whole entry, looked up): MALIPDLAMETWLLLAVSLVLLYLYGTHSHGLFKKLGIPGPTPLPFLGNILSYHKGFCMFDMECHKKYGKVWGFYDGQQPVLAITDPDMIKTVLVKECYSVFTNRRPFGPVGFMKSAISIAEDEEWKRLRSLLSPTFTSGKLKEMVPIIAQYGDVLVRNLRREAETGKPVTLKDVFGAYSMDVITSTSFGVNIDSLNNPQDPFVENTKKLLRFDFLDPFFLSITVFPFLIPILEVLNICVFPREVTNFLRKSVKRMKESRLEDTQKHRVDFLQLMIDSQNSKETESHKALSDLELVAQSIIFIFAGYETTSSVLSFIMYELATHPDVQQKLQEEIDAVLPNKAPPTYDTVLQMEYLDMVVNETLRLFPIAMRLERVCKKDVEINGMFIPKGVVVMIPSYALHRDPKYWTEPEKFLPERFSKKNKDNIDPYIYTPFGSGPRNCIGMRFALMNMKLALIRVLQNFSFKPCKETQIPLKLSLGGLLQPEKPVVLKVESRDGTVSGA
A general note: Quantitative high-throughput screening tests each substance at several concentrations.

In test [9] the target is Dual specificity protein kinase CLK4 (Homo sapiens) (UniProt Q9HAZ1). Briefly: qHTS Assay for Inhibitors of CDC-like Kinase 4 (Kinase-Glo Assay) (AID 1770). Further: nearly all actives have a fitted effect of over 65% in size. Further: potency means the concentration at half of the fitted maximal effect. Conditions: recombinant Clk4, Kinase-Glo ATP depletion luminescence; series mostly up to 66.7 µM. Summed up: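 Substrate mix (RS peptide 100 uM, ATP 1 uM) dispensed, compound pinned in, then Clk4 added to 25 nM final. Incubated 4.5 h at RT; Kinase-Glo reagent added, luminescence read after 5 min.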
Chain of Dual specificity protein kinase CLK4 (Homo sapiens) (Q9HAZ1 whole entry, looked up): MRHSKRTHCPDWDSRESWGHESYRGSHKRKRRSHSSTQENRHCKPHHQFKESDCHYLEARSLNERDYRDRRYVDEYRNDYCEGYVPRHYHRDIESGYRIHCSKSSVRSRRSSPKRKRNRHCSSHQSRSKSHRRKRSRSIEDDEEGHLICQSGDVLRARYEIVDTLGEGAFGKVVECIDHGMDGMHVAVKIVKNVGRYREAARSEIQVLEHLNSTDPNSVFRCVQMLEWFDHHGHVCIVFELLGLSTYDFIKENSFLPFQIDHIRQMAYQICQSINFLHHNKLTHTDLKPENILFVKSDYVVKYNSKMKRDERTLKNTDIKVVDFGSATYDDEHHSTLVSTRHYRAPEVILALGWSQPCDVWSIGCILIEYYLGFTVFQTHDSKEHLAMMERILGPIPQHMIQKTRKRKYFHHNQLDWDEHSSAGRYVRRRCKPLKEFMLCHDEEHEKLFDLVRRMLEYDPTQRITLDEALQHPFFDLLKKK

The target is the same in test [10]. Nature of the test: qHTS Assay for Inhibitors of CDC-like Kinase 4 (ADP-Glo Assay) (AID 1771). Further: nearly all actives have a fitted effect of over 70% in size. Further: potency means the concentration at half of the fitted maximal effect. Conditions: recombinant CLK4, ADP-Glo luminescence; series mostly up to 80 µM. A digest of the protocol: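 Compounds are pin-transferred onto substrate mix (100 uM RS peptide, 1 uM ATP), then 25 nM Clk4 is added. After 1 hr at room temperature, ADP-Glo reagent runs 45 min, detection reagent 30 min, then luminescence is read.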

Test [11] has the same target. Nature of the test: qHTS Assay for Inhibitors of CDC-like Kinase 4 (ADP-FP Assay) (AID 1795).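 Further: recombinant human CLK4 phosphorylating RS repeat peptide at 1 µM ATP; on the % scale 0 is the no-effect control and ±100 the full control effect; nearly all actives have a fitted effect of over 60% in size.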 To be noted: Transcreener ADP fluorescence polarization; series mostly up to 50 µM. A digest of the protocol:
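Clk4 6.25 nM; RS peptide 100 uM; ATP 1 uM; 25 mM Tris pH 7.5, 10 mM MgCl2; 1 h reaction. ADP detected via antibody/orange tracer FP displacement; TG003 positive control.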

Test [12] concerns the target Ubiquitin carboxyl-terminal hydrolase 1 (Homo sapiens) (UniProt O94782). Nature of the test: Inhibitors of USP1/UAF1: Pilot qHTS (AID 504865).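 Further: rhodamine fluorescence freed from ubiquitin-rhodamine substrate followed over time; top concentration of the series differs between compounds; on the % scale 0 is the no-effect control and ±100 the full control effect; nearly all actives have a fitted effect of over 35% in size.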 To be noted: purified USP1/UAF1, Ub-rhodamine cleavage fluorescence; series mostly up to 54.9 µM. A digest of the protocol:
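In 50mM HEPES pH 7.8 containing 0.5mM EDTA, 1mM TCEP, 0.1 mg/ml BSA and 0.01% Tween-20, 1nM USP1/UAF1 is exposed to compound for 15 min, then Ub-Rho (150nM final) is added and fluorescence is read over time.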

Test [13] is described as follows: Primary qHTS for small molecule stabilizers of the endoplasmic reticulum resident proteome: Secreted ER Calcium Modulated Protein (SERCaMP) assay (AID 1508630). Further: on the % scale 0 is the no-effect control and ±100 the full control effect. Conditions: SH-SY5Y GLuc-SERCaMP (Gaussia luciferase released on ER calcium loss) secretion, thapsigargin, luminescence; series mostly up to 38.4 µM. A digest of the protocol:
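The SH-SY5Y reporter protocol was run at 3 concentrations up to 38.3 uM (primary) or 11 concentrations (follow-up): 16 h compound, 100 nM thapsigargin for 4 h, then extracellular luciferase luminescence.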

The target in test [14] is Mitogen-activated protein kinase 10 (Mus musculus) (UniProt Q61831). Nature of the test: JNK3 AlphaScreen Assay (AID 530; active means well fitted curve in either direction with a large enough effect, not every such curve was filed as active). Conditions: JNK3 lysate, c-Jun phosphorylation; series mostly up to 57.1 µM. A digest of the protocol: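 Activity was read by AlphaScreen after JNK3-containing HepG2 lysate (cytokine pre-activated) phosphorylated biotinylated GST-cJun with 10 uM ATP at room temperature. Phospho-Ser73 cJun antibody with Protein-A acceptor beads provided detection.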

Test [15] deals with 3',5'-cyclic-AMP phosphodiesterase 4B (Homo sapiens) (UniProt Q07343). Briefly: qHTS Assay for Inhibitors of PDE-IV (AID 607; active means well fitted activation curve with a large enough effect in the main read-out, with a control signal flat, not every such curve was filed as active; further: % of control where 0% means no effect). Conditions: HEK293 ACTOne CNG channel cells, membrane potential fluorescence; series mostly up to 22.9 µM. A digest of the protocol: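 Live HEK293 cells with a modified cyclic nucleotide-gated (CNG) channel report intracellular cAMP via membrane-potential dye fluorescence (ex 535/em 590 nm). Endogenous PDE-IV was targeted. Compounds were tested at up to 22.9 uM final; RO 20-1724 100 uM served as control.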
Chain of 3',5'-cyclic-AMP phosphodiesterase 4B (Homo sapiens) (Q07343 whole entry, looked up): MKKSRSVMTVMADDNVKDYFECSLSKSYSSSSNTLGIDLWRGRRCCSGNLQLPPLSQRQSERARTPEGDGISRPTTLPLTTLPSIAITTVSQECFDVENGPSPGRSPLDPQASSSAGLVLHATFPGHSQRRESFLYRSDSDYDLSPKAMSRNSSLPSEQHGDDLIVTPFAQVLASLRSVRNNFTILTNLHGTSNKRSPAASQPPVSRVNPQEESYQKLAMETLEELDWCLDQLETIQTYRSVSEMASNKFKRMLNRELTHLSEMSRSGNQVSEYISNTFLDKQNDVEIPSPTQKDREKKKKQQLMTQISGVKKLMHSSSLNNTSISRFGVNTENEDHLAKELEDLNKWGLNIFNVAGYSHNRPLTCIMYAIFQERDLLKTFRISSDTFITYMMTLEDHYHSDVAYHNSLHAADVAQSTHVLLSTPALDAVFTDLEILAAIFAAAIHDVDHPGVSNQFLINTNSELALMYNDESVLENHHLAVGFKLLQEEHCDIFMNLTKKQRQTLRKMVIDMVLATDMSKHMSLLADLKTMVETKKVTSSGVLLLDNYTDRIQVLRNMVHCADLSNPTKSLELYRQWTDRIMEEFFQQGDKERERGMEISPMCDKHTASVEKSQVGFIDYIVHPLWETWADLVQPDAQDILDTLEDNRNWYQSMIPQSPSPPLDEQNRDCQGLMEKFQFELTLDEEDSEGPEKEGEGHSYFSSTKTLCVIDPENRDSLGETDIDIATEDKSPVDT

The target in test [16] is Cytochrome P450 3A4 (Homo sapiens) (UniProt P08684). Nature of the test: qHTS Assay for Inhibitors and Substrates of Cytochrome P450 3A4 (AID 884). Further: potency means the concentration at half of the fitted maximal effect; nearly all actives have a fitted effect of over 50% in size. To be noted: recombinant CYP3A4, Luciferin-PPXE luminescence; series mostly up to 57.1 µM. Summed up: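 Luminescent readout of luciferin produced by CYP3A4 (20 nM) dealkylation of Luciferin-PPXE, 25 uM (its KM). NADPH-driven reaction ran 60 min at RT after 10 min compound preincubation; data scaled to 57 uM ketoconazole as 100% inhibition.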

In test [17] the target is Cytochrome P450 2C19 (Homo sapiens) (UniProt P33261). Briefly: qHTS Assay for Inhibitors and Substrates of Cytochrome P450 2C19 (AID 899). Further: potency means the concentration at half of the fitted maximal effect; nearly all actives have a fitted effect of over 60% in size. Conditions: recombinant CYP2C19, luciferin-H EGE luminescence; series mostly up to 57.1 µM. A digest of the protocol: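 5 nM human CYP2C19 with 10uM Luciferin-H EGE (at KM) in 50mM KPO4, compound preincubated 10 min at 37C, then NADPH regeneration for 60 min at 37C. Luciferin read by luminescence after detection reagent; normalized to 57uM ketoconazole as full inhibition.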
Chain of Cytochrome P450 2C19 (Homo sapiens) (P33261 whole entry, looked up): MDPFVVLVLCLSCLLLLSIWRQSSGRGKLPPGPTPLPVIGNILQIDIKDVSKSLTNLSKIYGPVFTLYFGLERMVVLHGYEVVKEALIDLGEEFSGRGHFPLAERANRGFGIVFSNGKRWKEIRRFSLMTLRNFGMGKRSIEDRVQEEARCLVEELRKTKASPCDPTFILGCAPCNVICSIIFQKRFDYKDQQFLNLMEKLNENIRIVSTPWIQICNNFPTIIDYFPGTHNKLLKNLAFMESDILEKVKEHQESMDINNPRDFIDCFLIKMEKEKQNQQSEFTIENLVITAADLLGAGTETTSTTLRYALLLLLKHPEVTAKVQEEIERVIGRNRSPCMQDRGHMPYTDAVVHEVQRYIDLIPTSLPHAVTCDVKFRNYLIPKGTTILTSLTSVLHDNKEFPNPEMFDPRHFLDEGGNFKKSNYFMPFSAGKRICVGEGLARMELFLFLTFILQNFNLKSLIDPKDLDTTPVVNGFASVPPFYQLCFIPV

Chain of Lysosomal acid glucosylceramidase (Homo sapiens) (P04062 whole entry, looked up): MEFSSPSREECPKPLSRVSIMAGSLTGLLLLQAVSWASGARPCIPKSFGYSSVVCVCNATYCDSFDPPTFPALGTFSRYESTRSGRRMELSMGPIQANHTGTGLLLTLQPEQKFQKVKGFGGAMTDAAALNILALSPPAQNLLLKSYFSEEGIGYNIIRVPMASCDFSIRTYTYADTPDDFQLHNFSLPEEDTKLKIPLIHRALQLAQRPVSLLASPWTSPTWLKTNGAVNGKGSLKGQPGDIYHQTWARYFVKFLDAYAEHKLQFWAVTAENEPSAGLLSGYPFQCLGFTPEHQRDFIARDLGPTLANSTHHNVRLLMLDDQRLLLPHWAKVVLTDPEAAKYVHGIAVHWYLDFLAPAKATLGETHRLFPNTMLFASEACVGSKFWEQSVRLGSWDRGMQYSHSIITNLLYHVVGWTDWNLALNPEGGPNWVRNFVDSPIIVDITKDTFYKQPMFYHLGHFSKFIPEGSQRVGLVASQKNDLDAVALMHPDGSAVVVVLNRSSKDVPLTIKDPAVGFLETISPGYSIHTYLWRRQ
Chain of Glucocorticoid receptor (Homo sapiens) (P04150 whole entry, looked up): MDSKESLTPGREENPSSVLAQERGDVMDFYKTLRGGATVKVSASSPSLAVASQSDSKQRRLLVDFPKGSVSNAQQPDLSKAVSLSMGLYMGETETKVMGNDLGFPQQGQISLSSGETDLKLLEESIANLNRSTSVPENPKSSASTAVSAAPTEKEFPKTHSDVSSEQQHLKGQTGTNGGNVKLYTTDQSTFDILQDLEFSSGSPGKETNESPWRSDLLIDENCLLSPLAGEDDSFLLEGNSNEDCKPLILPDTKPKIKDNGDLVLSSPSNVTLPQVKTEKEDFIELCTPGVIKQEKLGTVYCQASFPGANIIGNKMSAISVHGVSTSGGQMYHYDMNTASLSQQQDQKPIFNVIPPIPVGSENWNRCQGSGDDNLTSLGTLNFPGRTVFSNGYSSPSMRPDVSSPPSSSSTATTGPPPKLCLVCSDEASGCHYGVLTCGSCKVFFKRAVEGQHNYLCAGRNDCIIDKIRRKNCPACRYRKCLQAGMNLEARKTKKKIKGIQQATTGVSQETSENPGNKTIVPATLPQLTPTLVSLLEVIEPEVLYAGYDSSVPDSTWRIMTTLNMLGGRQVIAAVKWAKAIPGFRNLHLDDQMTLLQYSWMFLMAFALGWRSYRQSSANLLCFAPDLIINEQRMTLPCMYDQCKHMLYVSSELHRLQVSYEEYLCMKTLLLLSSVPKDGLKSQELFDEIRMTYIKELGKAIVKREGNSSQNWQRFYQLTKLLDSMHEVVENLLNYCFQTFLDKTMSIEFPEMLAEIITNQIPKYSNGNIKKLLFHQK
Chain of Ubiquitin carboxyl-terminal hydrolase 1 (Homo sapiens) (O94782 whole entry, looked up): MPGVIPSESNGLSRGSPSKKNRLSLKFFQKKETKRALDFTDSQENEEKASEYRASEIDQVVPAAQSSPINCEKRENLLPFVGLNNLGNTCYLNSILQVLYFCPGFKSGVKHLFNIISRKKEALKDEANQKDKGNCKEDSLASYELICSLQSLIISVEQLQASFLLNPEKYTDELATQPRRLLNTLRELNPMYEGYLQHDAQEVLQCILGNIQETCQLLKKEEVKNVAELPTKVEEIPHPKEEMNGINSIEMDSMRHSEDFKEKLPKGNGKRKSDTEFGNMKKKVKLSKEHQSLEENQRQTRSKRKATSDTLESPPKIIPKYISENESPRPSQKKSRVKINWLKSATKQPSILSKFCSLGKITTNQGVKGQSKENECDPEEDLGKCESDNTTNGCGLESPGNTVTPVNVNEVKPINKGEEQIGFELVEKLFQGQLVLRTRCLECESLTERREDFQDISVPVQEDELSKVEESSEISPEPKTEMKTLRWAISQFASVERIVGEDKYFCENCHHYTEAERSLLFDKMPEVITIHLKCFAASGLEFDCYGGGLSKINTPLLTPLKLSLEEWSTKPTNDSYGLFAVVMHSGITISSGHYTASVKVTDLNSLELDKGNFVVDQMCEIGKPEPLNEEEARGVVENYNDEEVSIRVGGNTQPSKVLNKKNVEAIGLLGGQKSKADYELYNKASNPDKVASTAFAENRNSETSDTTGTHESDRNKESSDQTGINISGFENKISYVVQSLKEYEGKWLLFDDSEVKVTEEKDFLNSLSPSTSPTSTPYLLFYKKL

On to `COc1ccc(-c2nc3cnc(N(C)C)nc3n(C[C@H]3CCCO3)c2=O)cc1`, for which the Potency in [1] was > 11.4 µM; in test [3] it was 3.16 µM (active); in test [6], > 9.22 µM; in test [7], > 46 µM. Further, the activity change, negative = inhibition was 1.23% in [2] and -3.89% in test [4]. For the same compound, the activity, negative = inhibition in [5] is 2.75%. For the same compound, the Potency result in test [8], in test [9], in test [10], in [11] and in test [12] was “inactive” in each case. In addition, the outcome in test [13] was inactive.
With `Cn1c(=O)c(-c2ccccc2)nc2cnc(OCc3ccccc3)nc21`, the Potency was > 11.4 µM in test [1], 1.58 µM (active) in test [3], > 9.22 µM in test [6] and > 46 µM in test [7]. For the same compound, the activity change, negative = inhibition in test [2] was -1.1%; in test [4] it was 4.72%. The activity, negative = inhibition in test [5] was -3.56%. For the same compound, the Potency result in [14], in test [15], in test [8], in test [9], in [10] and in [11] was “inactive” throughout. Also, the Potency entry in test [12] is “inactive”. Moreover, in [13], the result was inactive.
For `CN(C)c1ccc(-c2cncnc2N(C)Cc2ccco2)cc1`, the Potency in [1] was > 11.4 µM; in [3] it was 0.631 µM (active); in [6], > 46 µM; in test [7], > 46 µM; in [16], 0.631 µM (active); in [17] it was 0.251 µM (active). In addition, the Potency was 15.8 µM (active) in [9] and 17.8 µM (active) in test [10]. Besides, the activity change, negative = inhibition is -22.2% in [2] and -8.48% in test [4]. Further, the activity, negative = inhibition in [5] was -5.82%. Further, the Potency entry in test [8], in test [11] and in test [12] was “inactive” throughout. Also, the result in test [13] was inactive.
On to `CN(Cc1ccco1)c1ncnc2ccc(-c3ccccc3C#N)cc12`, for which the Potency in test [1] is > 11.4 µM; in test [3], 1 µM (active); in [6] it was > 46 µM; in test [7] it was > 46 µM; in test [17] it was 1.26 µM (active); in [9] it was 11.2 µM (active). Further, in test [10], the Potency is 7.08 µM (active). For the same compound, the activity change, negative = inhibition in [2] is -26.1%; in [4] it was 7.18%. The activity, negative = inhibition in [5] was 14.4%. For the same compound, the Potency entry in test [14], in test [8], in test [11] and in test [12] was “inactive” each time. The result in [13] was inactive.
`Cc1cnc(CNc2ccnc(-c3ccoc3)n2)cn1`: the Potency is > 11.4 µM in test [1], 12.6 µM (active) in [3], > 46 µM in test [6] and > 46 µM in test [7]. Moreover, the activity change, negative = inhibition is 16.3% in test [2] and -4.07% in test [4]. In addition, in [5], the activity, negative = inhibition was 7.07%. The Potency entry in [14], in [15], in test [8], in test [9], in [10] and in test [11] was “inactive” in each case. Further, the Potency entry in test [12] was “inactive”. Besides, the result in test [13] was inactive.
Consider `Cc1noc(C)c1-c1nc(Nc2ccc(F)cc2)c2ccccc2n1`, for which the Potency was > 11.4 µM in test [1]; 0.251 µM (active) in [3]; > 46 µM in [6]; > 46 µM in test [7]; 3.16 µM (active) in test [17]. The activity change, negative = inhibition in test [2] was -5.88%; in [4], 11.3%. In test [5], the activity, negative = inhibition was 4.28%. Also, the Potency result in [14], in [9], in test [10], in test [11] and in [12] was “inactive” throughout. Also, in [13], the outcome was inactive.
